# Screens: PubChem, National Center for Advancing Translational Sciences (NCATS)
# ATXN viability = Viability Counterscreen for Primary qHTS for Inhibitors of ATXN expression | Potency, µM (doses to about 56.7 µM), most hits filed as cytotoxic | actives 0.49% (n = 400,000) | S2 cells (HEK-293 line with an ATXN2-luciferase reporter) viability, CellTiter-Fluor protease fluorescence, 24 h; note: nearly all actives have a fitted effect of over 40% in size
# Gal4-VP16 FLuc = VP16 counterscreen qHTS for inhibitors of ROR gamma transcriptional activity; Drosophila S2 Gal4-VP16 UAS-luciferase, luminescence, 20 h; Potency, µM (top dose mostly 53.6 µM), actives largely listed as inhibitors; actives 3.5% (n = 310,000);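 note: Gal4-VP16 expression switched on by copper sulfate through the metallothionein promoter; nearly all actives have a fitted effect of over 50% in size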
# ATXN2 expr inh = Primary qHTS for Inhibitors of ATXN expression; Potency, µM (titrated, usually from 57 µM), hits mostly inhibitors; actives 0.72% (n = 360,000); HEK-293 ATXN2-luciferase reporter, luminescence, 24 h; AID 1745845, 2022; note: nearly all actives have a fitted effect of over 55% in size
#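 ATXN2-luciferase reporter cells (luciferase flanked by upstream and downstream ATXN2 gene portions) were treated 24 h at 37 °C with compounds at up to 57 uM. SteadyGlo luminescence gave expression; GF-AFC fluorescence gave viability.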
# TGFb inhibitor = qHTS for Inhibitors of TGF-b; HepG2 CAGA-GFP TGF-b/SMAD3 reporter, GFP fluorescence, 18 h; TGF-beta stimulated, 500 pg/mL final; Potency, µM (top dose mostly 46.1 µM), usual class: inhibitors; actives 1.2% (n = 410,000); AID 588855, 2011; note: nearly all actives have a fitted effect of over 65% in size
#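 Cell-based qHTS in HEPG2 carrying a CAGA-GFP Smad reporter; compounds added before 500 pg/mL final TGF-beta, 18 h incubation at 37 degrees C, GFP fluorescence quantified per cell by imaging cytometry.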
# RORg inh = qHTS for inhibitors of ROR gamma transcriptional activity | Nuclear receptor ROR-gamma (Mus musculus), P51450 | Drosophila S2 Gal4-RORgamma UAS-luciferase reporter, 20 h | Potency, µM (highest dose often 53.6 µM), actives largely listed as inhibitors | actives 5.4% (n = 310,000) | AID 2551, 2010; note: nearly all actives have a fitted effect of over 60% in size
# Target sequence (P51450 whole entry, looked up, the tested form may be a part): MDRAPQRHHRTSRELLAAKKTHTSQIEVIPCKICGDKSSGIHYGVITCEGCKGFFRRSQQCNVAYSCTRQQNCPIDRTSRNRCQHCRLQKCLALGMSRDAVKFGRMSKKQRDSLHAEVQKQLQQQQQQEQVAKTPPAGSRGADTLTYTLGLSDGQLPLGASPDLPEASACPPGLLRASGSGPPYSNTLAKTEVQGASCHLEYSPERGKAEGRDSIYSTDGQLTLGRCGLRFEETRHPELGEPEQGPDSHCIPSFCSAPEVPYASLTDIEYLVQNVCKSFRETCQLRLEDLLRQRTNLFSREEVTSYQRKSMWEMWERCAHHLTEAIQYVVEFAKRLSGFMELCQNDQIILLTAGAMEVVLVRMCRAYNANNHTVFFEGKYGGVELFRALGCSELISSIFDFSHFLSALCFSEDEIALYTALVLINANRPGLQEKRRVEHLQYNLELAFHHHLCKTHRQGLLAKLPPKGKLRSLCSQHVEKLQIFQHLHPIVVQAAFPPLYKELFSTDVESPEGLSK
#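 In this cell-based reporter format, copper sulfate (700 uM final) drives Gal4–ROR gamma fusion expression from a metallothionein promoter in Drosophila Schneider cells; compounds preincubated 1 hr, reporter read after 20 hr at ambient temperature.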
# HepG2 viability = qHTS for Inhibitors of TGF-b: Cytotox Counterscreen; HepG2 CAGA-GFP viability, ATP luminescence, 18 h; Potency, µM (doses to about 46.1 µM), actives largely listed as cytotoxic; actives 0.76% (n = 410,000)
#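 HepG2 CAGA-GFP cells (1000/well, DMEM with 1% FBS) received compound, then TGF-beta at 500 pg/mL final, and were incubated 18 hours at 37 degrees C. Viability was read by CellTiter-Glo luminescence. Media-only wells were set as complete cell-killing and DMSO as no toxicity.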
# Numbers stand for hits; – = inactive; ? = inconclusive; · = no result shown; [ ] = remark or other dose. A selection: hits, their analogues and other compounds. The true share with any hit is near 6.3%. Calls come from the whole dose curve; as a rule, active = well fitted curve in the direction sought with a large enough effect; inconclusive = small, poorly fitted or top-dose-only effect, or another doubt; inactive = no such curve, though single readings can be large; an effect the other way counts as inactive or inconclusive.
SMILES,ATXN viability,Gal4-VP16 FLuc,ATXN2 expr inh,TGFb inhibitor,RORg inh,HepG2 viability
COc1cccc(/C=N/NC(=O)CSc2ccccc2C)c1OC,–,–,–,–,–,–
C=CCNC(=S)Nc1sc2c(c1C#N)CCCC2,–,–,–,–,11µM,–
CCNC(=S)NS(=O)(=O)c1ccc(CC)cc1,–,?,–,–,13µM,–
COc1cc(/C=N/n2c(C3CCCCC3)n[nH]c2=S)ccc1O,–,–,·,–,–,–
CCCCCCc1c(C)nc(-n2[nH]c(C)c(CCO)c2=O)[nH]c1=O,–,16µM,–[11.3 µM],–,3.5µM,–
COc1ccc2[nH]c(S(=O)Cc3ncc(C)c(OC)c3C)nc2n1 (configuration not stated),–,–,–,·,–,·
CCCCn1c(N)c(N(CCOC)C(=O)C2CCN(S(=O)(=O)c3ccccc3)CC2)c(=O)[nH]c1=O,–,·,–,–,·,–
COc1ccc(Cl)cc1NC(=O)c1[nH]nc(OC)c1[N+](=O)[O-],–,–[10 µM],–,–,3.5µM,–
O=C(CCCCCn1c(=S)[nH]c2ccc(N3CCOCC3)cc2c1=O)NCc1ccccc1,·,?,–,–,–,–
c1cncc(OC2CCN(Cc3ccc4c(c3)CN(Cc3ccc5c(c3)OCO5)CCO4)CC2)c1,–,·,·,·,·,·
Cc1cc(C)c(NS(=O)(=O)c2cc(-c3cnc(C4CC4)o3)ccc2C)c(C)c1,–,·,–,–,·,–
CC(C)(C)OC(=O)[C@H](Cc1ccccc1)NC(=O)c1nc[nH]c1C(=O)NCc1ccccc1,–,16µM,–,?,11µM,–
Cc1nc2ccccc2cc1C(=O)N/N=C/c1cccs1,–,?,–,–,10µM,–
COc1cc(/C=C(\C#N)c2nc3c(s2)CCCC3)ccc1O,·,?,·,·,8.9µM,·
Cc1[nH]n(-c2ccccc2)c(=O)c1/C=C1\C=NN=C1c1ccccc1,–,?,–,?,11µM,–
COc1ccccc1NC(=S)NC(=O)CCc1ccccc1,·,10µM,–,–,13µM,–
Cc1cccc(NC(=O)C2(C)Cc3ccccc3C(=O)O2)c1 (configuration not stated),–,·,–,–,·,–
Cc1ccccc1OCc1n[nH]c(=S)n1-c1ccccc1,–,8.9µM,–[11.3 µM],–,2.5µM,–
Cc1ccc(S(=O)(=O)N(CCC(=O)NCc2ccc(S(N)(=O)=O)cc2)c2ccccc2)cc1,–,·,–,–,·,–
Cc1ccc(C(=O)NC(=S)Nc2ccc(N3CCOCC3)cc2)cc1C,–,?,–,–,2µM,–
CN(Cc1ccc(Cl)c(Cl)c1)C(=O)c1ccccc1SCC(=O)N1CCCC1,–,·,–,?,·,–
CC(=O)Nc1nc(C2COc3ccccc3O2)cs1 (configuration not stated),–,–[0.365 µM],–,–,12.6µM,–
Cc1ccc(C)c(N=Nc2ccc(O)c3ncccc23)c1,?,–,?,–,0.11µM,–
COc1ccc(N2CCN(C(=O)c3cn(C4CCCCC4)c(=O)c4c3c3ccccc3n4C)CC2)cc1,11µM,·,–,?,·,–
CCOC(=O)C1=C(C)NC(C)=C(C(=O)OCC)C1c1ccccc1/C=C/C(=O)OC(C)(C)C,?,·,35µM,·,·,·
SMILES,ATXN viability,Gal4-VP16 FLuc,ATXN2 expr inh,TGFb inhibitor,RORg inh,HepG2 viability
CC(=O)NCC(=O)NC1CCCc2c1cnn2-c1ccc(C(C)(C)C)cc1 (configuration not stated),–,–,–,–,?,–
Cc1cccc(-c2ocnc2C(=O)Nc2ccccc2C(=O)N2CCCC2)c1,–,–,–,–,–,–
C=CCn1c(SCC(=O)NC(=O)c2cccn2C)nc2ccccc2c1=O,–,–,–,–,–,–
COC(=O)c1ccccc1NC(=S)NC(=O)c1ccc2ccccc2c1,–,?,–,–,?,–
Cc1cccnc1C1=NOC(Cc2ccccc2)C(=O)N1C (configuration not stated),–,·,–,–,·,–
CC1=C(C(=O)OCc2ccccc2)C(c2ccc(Br)cc2)NC(=O)N1CCCC(=O)O (configuration not stated),–,–,–,–,?,–
Cc1ccc(S(=O)(=O)/N=C2/C=C(Sc3ncn[nH]3)C(=O)c3ccccc32)c(C)c1,·,5.01µM,·,·,11.2µM,·
CCO[C@H]1OC(C(=O)NCc2ccccc2)=C[C@@H](c2ccc(C(F)(F)F)cc2)[C@@H]1CCCO,?,–,?,?,?,–
COCC(=O)N/N=C/c1c(C)[nH]n(-c2ccccc2)c1=O,–,?,–,–,0.63µM,–
Cc1ccc(-c2nnc(Nc3cccc(Cl)c3)c3ccccc23)cc1S(=O)(=O)N1CCCCC1,–,·,–,–,·,–
COc1ccc(CN2C(=O)C(CC(=O)NCCN3CCOCC3)CC(C(=O)N3CCOCC3)=C2C)cc1 (configuration not stated),–,·,–,–,·,–
CC(C)CC(=O)NC(=S)N1CCN(c2ccc([N+](=O)[O-])cc2Cl)CC1,–,?,–,?,3.55µM,–
O=C(C#Cc1ccccc1)c1ccccc1,?,·,·,10µM,·,13µM
Cc1cccc(C(=O)Nc2ccc(C(=O)OCc3cc(=O)n4nc(C5CC5)sc4n3)cc2)c1,–,·,–,–,·,–
COc1ccc(C2C3=C(CCCC3=O)Nc3nc(C(F)(F)F)nn32)cc1OC (configuration not stated),?,–,–,–,4.47µM,–
CSc1nnc(NC(=O)c2nc(S(=O)(=O)Cc3ccccc3F)ncc2Cl)s1,?,10µM,–,?,15.8µM,–
COC(=O)c1cc(NC(=O)c2c(-c3ccccc3)noc2C)ccc1N1CCOCC1,?,–,–,–,–,–
CCC(Sc1nc2ccccc2s1)C(=O)Nc1nnc(C)s1 (configuration not stated),–,–,–,–,?,–
CCCn1c(-c2ccc(F)cc2)nc2c(N3CCN(CCn4ccnc4)CC3)nc(C)nc21,·,–,·,·,–,·
Cc1cc(C)cc(NC(=S)NCc2cccs2)c1,–,11µM,–,?,2.2µM,–
CCCOC(=O)c1ccc(Oc2c(-c3ccc(OCC)cc3O)n[nH]c2C)cc1,·,–,?,11µM,–,11µM
CCOC(=O)c1ccc(N2C(=O)c3[nH]nc(-c4ccc(C)cc4)c3C2c2ccc(O)cc2)cc1 (configuration not stated),?,·,?,?,·,–
C#CCOCCOCCOCCNc1nc(N2CCN(C(=O)CCCCCCCCCCNC(=O)[C@H]([C@@H](C)CC)n3cc(CCCCN=C(N)N)nn3)CC2)nc(N2CCN(C(=O)CCCCCCCCCCNC(=O)[C@H](CCCCN)n3cc(C)nn3)CC2)n1,20µM,·,25.1µM,15.8µM,·,11.2µM
CCN(CC)CCn1c(NCc2ccco2)nc2ccccc21,?,–,–,–,–,–
CCOC(=O)c1c(-c2ccc(C)o2)csc1NC(=S)NC(=O)N(C)C,·,2.24µM,?,?,0.794µM,–
